Shown are actives, neighbours in structure and some others; about 3.8% of the full set was active somewhere.
Mtb FBA inh – inhibits M. tuberculosis FBA enzyme; P9WQA3; purified M. tuberculosis FBA, fluorescence read-out; actives 2.3% (n = 360,000); inhibition, % at 1 µM; in the data active = inhibition above about 27%
Target sequence (P9WQA3 whole entry, looked up): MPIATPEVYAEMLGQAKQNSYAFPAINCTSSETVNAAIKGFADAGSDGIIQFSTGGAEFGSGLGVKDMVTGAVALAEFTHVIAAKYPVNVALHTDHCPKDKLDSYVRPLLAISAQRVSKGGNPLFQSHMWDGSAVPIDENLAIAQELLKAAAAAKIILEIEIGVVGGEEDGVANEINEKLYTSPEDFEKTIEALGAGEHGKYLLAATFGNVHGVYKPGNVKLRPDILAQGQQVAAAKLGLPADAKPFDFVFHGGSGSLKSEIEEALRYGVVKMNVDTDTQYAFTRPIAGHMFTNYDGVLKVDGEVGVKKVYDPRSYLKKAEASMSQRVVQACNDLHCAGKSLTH
PrP UTR inh – inhibition of PrP 5' UTR reporter expression. cell-based PrP 5' UTR mRNA reporter, plate reader. actives 0.35% (n = 340,000). inhibition, % (test concentration not listed); in the data active = inhibition above about 52%
Y pestis TopoI – blocks Yersinia pestis topoisomerase I activity | Y. pestis Topo-I cleavage product accumulation, plate reader | actives 0.064% (n = 360,000) | activity, % at 10 µM | AID 504884; in the data active = activity above about 50%, passing the limit was not always enough
Mtb hypoxia rep – inhibitors of hypoxia-regulated fluorescent reporter in Mycobacterium tuberculosis | M. tuberculosis hypoxia-regulated fluorescent reporter, fluorescence | fluorescence inhibition, % (no concentration beside the values) | actives 0.1% (n = 300,000); in the data active = fluorescence inhibition mostly above about 23%, no sharp cut-off; inactive = mostly below about 17%
GDH-TPI inh – GDH-TPI coupled enzyme inhibition counter-screen | inhibition, % at 4.8 µM | GDH-TPI coupled enzyme counterscreen, NADH absorbance | actives 1.2% (n = 360,000); in the data active = inhibition above about 30%
PrPC surface inh – cell surface PrPC inhibition, primary TR-FRET screen; P04156; TR-FRET read-out; actives 0.43% (n = 370,000); inhibition, % at 13.8 µM; in the data active = inhibition above about 24%
Hits are given with their value.

Results for COCCCn1cnc2c(c1=O)c1nc3ccccc3nc1n2-c1ccc(C)cc1 ?
Mtb FBA inh: inactive; PrP UTR inh: inactive; Y pestis TopoI: inactive; GDH-TPI inh: inactive; PrPC surface inh: inactive

What do the screens show for `CNC(=O)c1[nH]cnc1C(=O)NC(C)C(=O)OC(C)(C)C` (stereo not drawn)?
Mtb hypoxia rep: inactive

What do the screens show for `COC(=O)C(C)SC1=N/C(=C/c2ccc(-n3cncn3)cc2)C(=O)N1` (stereo not drawn)?
Mtb FBA inh: inactive; PrP UTR inh: inactive; Y pestis TopoI: inactive; Mtb hypoxia rep: inactive; GDH-TPI inh: 43.0; PrPC surface inh: inactive

How did O=C(CN1C(=O)S/C(=C\c2ccc(C(=O)O)cc2)C1=O)Nc1ccccc1 do in these assays?
Mtb FBA inh: inactive; PrP UTR inh: inactive; Y pestis TopoI: inactive; Mtb hypoxia rep: inactive; GDH-TPI inh: 35; PrPC surface inh: inactive

How did O=C(O)c1cccc2c1C(=O)c1ccc(-c3ccc(OC(F)(F)F)cc3)cc1S2(=O)=O do in these assays?
Mtb FBA inh: inactive; PrP UTR inh: inactive; Y pestis TopoI: inactive; Mtb hypoxia rep: inactive; GDH-TPI inh: 32; PrPC surface inh: inactive

What do the screens show for `CCOc1cccc2sc(Nc3nc4ccc(NC(C)=O)cc4s3)nc12`?
Mtb FBA inh: 119.1; PrP UTR inh: inactive; Y pestis TopoI: inactive; Mtb hypoxia rep: inactive; GDH-TPI inh: 39.1; PrPC surface inh: inactive

How did O=S(=O)(c1ccccc1)c1nc(-c2cccs2)oc1NCC1CCCO1 (stereo not drawn) do in these assays?
Mtb FBA inh: inactive; PrP UTR inh: inactive; Y pestis TopoI: inactive; GDH-TPI inh: inactive; PrPC surface inh: inactive

Results for COc1ccc(Nc2ccnc3ccccc23)cc1 ?
Mtb FBA inh: inactive; PrP UTR inh: inactive; Y pestis TopoI: inactive; GDH-TPI inh: 32; PrPC surface inh: inactive

Results for CC(Cc1ccccc1)=NNC(=O)CNC(=O)/C=C\c1ccccc1 ?
Mtb hypoxia rep: inactive

How did NC(=NO)c1ccc(Cl)cc1Cl do in these assays?
Mtb hypoxia rep: inactive

What do the screens show for `COc1ccc(-n2c(-c3ccc(F)cc3)cnc2SCC(=O)NCc2ccco2)cc1`?
Mtb FBA inh: inactive; PrP UTR inh: inactive; Y pestis TopoI: 51.0; Mtb hypoxia rep: inactive; GDH-TPI inh: inactive; PrPC surface inh: inactive

What do the screens show for `CCN1C(=O)C2C(c3ccc(-c4ccccc4)cc3)N[C@@](Cc3ccccc3)(C(=O)OC)C2C1=O` (stereo partly drawn)?
Mtb hypoxia rep: inactive

Results for COC(=O)c1c(NC(=O)COc2ncnc3ccccc23)sc(C)c1C ?
Mtb FBA inh: inactive; PrP UTR inh: inactive; Y pestis TopoI: inactive; Mtb hypoxia rep: inactive; GDH-TPI inh: inactive; PrPC surface inh: inactive

What do the screens show for `c1cc(-c2ccc(N3CCOCC3)cc2)n2ccnc2c1`?
Mtb FBA inh: active; Y pestis TopoI: inactive; GDH-TPI inh: inactive; PrPC surface inh: inactive

What do the screens show for `COC(=O)CC1c2cc(C(F)(F)F)ccc2S(=O)(=O)N1Cc1ccc(OC)cc1` (stereo not drawn)?
Mtb hypoxia rep: inactive

Results for COC(=O)C1=C(c2ccc(F)cc2F)CC2CCC1N2C(=O)NCc1ccc2c(c1)OCO2 (stereo not drawn) ?
Mtb hypoxia rep: inactive

What do the screens show for `CNc1cc(-c2ccc(OC)c(OC)c2)ncn1`?
Mtb FBA inh: inactive; Y pestis TopoI: inactive; GDH-TPI inh: inactive; PrPC surface inh: inactive

How did CN(C)c1ccc(-c2cccc3nccn23)cc1 do in these assays?
Mtb FBA inh: active; Y pestis TopoI: inactive; GDH-TPI inh: inactive; PrPC surface inh: inactive

What do the screens show for `COC(=O)c1ccccc1-c1ccc(/C=N/NC(N)=O)o1`?
Mtb FBA inh: inactive; PrP UTR inh: inactive; Y pestis TopoI: inactive; GDH-TPI inh: 31.7; PrPC surface inh: inactive

What do the screens show for `COc1ccc(/C=C(/C#N)C(=O)Nc2ccc(C)cc2C)cc1C(=O)O`?
Mtb FBA inh: inactive; PrP UTR inh: inactive; Y pestis TopoI: inactive; GDH-TPI inh: 54; PrPC surface inh: inactive

What do the screens show for `Cc1cc(/C=C2/NC(=O)NC2=O)c(C)n1-c1ccc(N2CCOCC2)cc1`?
Mtb FBA inh: inactive; PrP UTR inh: inactive; Y pestis TopoI: inactive; Mtb hypoxia rep: inactive; GDH-TPI inh: 34.2; PrPC surface inh: inactive

How did Cc1ccc(C(c2nnnn2C(C)(C)C)N(Cc2ccco2)Cc2cccs2)cc1 (stereo not drawn) do in these assays?
Mtb FBA inh: 36.3; PrP UTR inh: inactive; Y pestis TopoI: inactive; Mtb hypoxia rep: inactive; GDH-TPI inh: inactive; PrPC surface inh: inactive

Results for COC(=O)/C=C1\S/C(=N/N=C/c2ccccc2)NC1=O ?
Mtb FBA inh: inactive; PrP UTR inh: inactive; Y pestis TopoI: inactive; GDH-TPI inh: 46; PrPC surface inh: inactive

How did O=c1[nH]c(Nc2ccccn2)cc2ccccc12 do in these assays?
Mtb FBA inh: 132; PrP UTR inh: inactive; Y pestis TopoI: inactive; GDH-TPI inh: inactive; PrPC surface inh: inactive

Results for CCOC(=O)C(=O)Cc1nc2ccccc2s1 ?
Mtb FBA inh: inactive; PrP UTR inh: inactive; Y pestis TopoI: inactive; Mtb hypoxia rep: inactive; GDH-TPI inh: inactive; PrPC surface inh: inactive

Results for COc1cc(/C=N/NC(=O)c2c(C)nc3ccc(Cl)cn23)cc(OC)c1OC ?
Mtb FBA inh: inactive; PrP UTR inh: inactive; Y pestis TopoI: inactive; GDH-TPI inh: 36.0; PrPC surface inh: inactive

Results for N#C/C(=C/c1cn(-c2ccccc2)nc1-c1cccc(S(=O)(=O)N2CCCC2)c1)C(=O)NCc1ccco1 ?
Mtb FBA inh: inactive; PrP UTR inh: inactive; Y pestis TopoI: inactive; Mtb hypoxia rep: inactive; GDH-TPI inh: 31; PrPC surface inh: inactive

What do the screens show for `Cc1c(C)c2c(OCC(=O)N3CCC(O)CC3)cc3c(c2oc1=O)CCC(C)(C)O3`?
Mtb FBA inh: active; PrP UTR inh: inactive; Y pestis TopoI: inactive; GDH-TPI inh: 31; PrPC surface inh: inactive

What do the screens show for `N#CC1(Nc2cccc(Br)c2)C(=O)Nc2ccccc21` (stereo not drawn)?
Mtb FBA inh: inactive; PrP UTR inh: inactive; Y pestis TopoI: inactive; Mtb hypoxia rep: inactive; GDH-TPI inh: inactive; PrPC surface inh: inactive

How did N#Cc1ccc(C=NN2CCCCCC2)cc1 do in these assays?
Mtb FBA inh: inactive; PrP UTR inh: inactive; Y pestis TopoI: inactive; Mtb hypoxia rep: inactive; GDH-TPI inh: 41; PrPC surface inh: inactive

What do the screens show for `N=c1oc2ccccc2cc1C(=O)Nc1ccc(F)cc1`?
Mtb FBA inh: 64.0; Y pestis TopoI: inactive; Mtb hypoxia rep: inactive; GDH-TPI inh: inactive; PrPC surface inh: inactive

How did COc1ccc(C2C(C#N)=C(N)SC(N)=C2C#N)cc1OC do in these assays?
Mtb FBA inh: inactive; PrP UTR inh: inactive; Y pestis TopoI: inactive; Mtb hypoxia rep: inactive; GDH-TPI inh: inactive; PrPC surface inh: 58.7

What do the screens show for `COc1cc(/C=C/C(=O)Nc2ccc(S(=O)(=O)Nc3onc(C)c3C)cc2)cc(OC)c1OC`?
Mtb FBA inh: inactive; PrP UTR inh: inactive; Y pestis TopoI: inactive; GDH-TPI inh: 39; PrPC surface inh: inactive
